Compound activity deposited in PubChem by National Center for Advancing Translational Sciences (NCATS).
KB-V1 cytotox: KB-V1 MDR subline cytotoxicity; KB-V1 MDR cells viability, CellTiter-Glo, 72 h; Potency, µM (series often up to 46.1 µM), most hits filed as cytotoxic; 400,000 tested, 3.4% active; further: nearly all actives have a fitted effect of over 60% in size
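KB-V1, DMEM (no phenol red) + 10% FBS; cpd pin-transferred, titration series; 72 h, 37 degrees C; CellTiter-Glo, luminescence. Data normalized, curve-fit.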
HT1080-NT tox: kills 2HG-producing HT-1080-NT fibrosarcoma cells; 360,000 tested, 1.6% active; HT-1080-NT fibrosarcoma viability, CellTiter-Glo ATP luminescence, 48 h; Potency, µM (top dose mostly 46.1 µM), without a hit: at the highest dose activity, negative = less viability, actives largely listed as cytotoxic;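 further: NT is the 2HG producing partner of a matched IDH1 knockdown line; 0% = DMSO-treated cells and -100% = media-only wells without cells; nearly all actives have a fitted effect of over 55% in size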
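Compounds were tested in concentration-response format on HT-1080-NT cells for 48 hours at 37 degrees C. Cell viability came from CellTiter-Glo luminescence; curves were classified by r2, response magnitude and activity.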
TDP1 cell noCPT: qHTS for Inhibitors of human tyrosyl-DNA phosphodiesterase 1 (TDP1): qHTS in cells in absence of CPT; AID 686978, 2013; Potency, µM (titrated, usually from 46.2 µM), for the others: at the highest dose activity change, negative = growth inhibition, most hits filed as inhibitors; DT40 Tdp1-/- hTDP1 cells, no CPT, ATP luminescence, 48 h; 420,000 tested, 15% active; further: nearly all actives have a fitted effect of over 55% in size
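No-CPT arm: Tdp1-/-;hTDP1 DT40 cells (400/well) plus compounds, incubated ≥48 hr at 37 °C. Readout CellTiter-Glo luminescence.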
HT1080 IDH1KD tx: HT-1080 IDH1 knockdown cell toxicity (counter line); HT-1080 IDH1 knockdown viability, ATP luminescence, 48 h; Potency, µM (highest dose often 46.1 µM), for the others: top-dose activity, negative = toxicity, usual class: cytotoxic; 360,000 tested, 2% active;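 further: 0% = DMSO wells and -100% = cell-free medium wells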
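% activity derives from luminescence (CellTiter-Glo), normalised to DMSO and no-cell wells. HT-1080-IDH1KD cells, 750/well, had 48 h compound exposure at 37 °C.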
TDP1 cell CPT: growth inhibition of DT40 Tdp1-/-;hTDP1 cells with camptothecin (screen for TDP1 inhibitors); 420,000 tested, 12% active; chicken DT40 Tdp1-/-;hTDP1 cells + 20 nM CPT, ATP luminescence, 48 h; AID 686979; Potency, µM (top dose mostly 46.2 µM), for the others: at the highest dose activity change, negative = growth inhibition, actives largely listed as inhibitors; further: nearly all actives have a fitted effect of over 55% in size
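Cell growth measured by CellTiter-Glo luminescence after a minimum 48 h, 37 C compound exposure with 20 nM CPT in Tdp1-knockout DT40 cells stably expressing hTDP1, seeded 400/well; qHTS titration format.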
KB-3-1 tox: KB-3-1 parental cell cytotoxicity; AID 1347075; KB-3-1 viability, CellTiter-Glo ATP luminescence, 72 h; Potency, µM (highest dose often 46.1 µM), actives largely listed as cytotoxic; 400,000 tested, 1.4% active; further: nearly all actives have a fitted effect of over 60% in size
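Cytotoxicity in the drug-sensitive parental line KB-3-1 was scored as loss of CellTiter-Glo luminescence following 72 h incubation with compound. Values come from curve fitting of normalized concentration-response data.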
Active calls of the source: *; i = inactive; ? = inconclusive; nt = not tested or not shown. Sampled rows, rich in hits. Any-hit rate of the full collection: about 19%. The call rests on the fitted dose curve; in most records, active means well fitted curve in the direction sought with a large enough effect; inconclusive means small, poorly fitted or top-dose-only effect, or another doubt; inactive means no such curve, though single readings can be large; an effect the other way counts as inactive or inconclusive. Unless noted, on the % scale 0 is the no-effect control and ±100 the full control effect; potency means the concentration at half of the fitted maximal effect.

SMILES	KB-V1 cytotox	HT1080-NT tox	TDP1 cell noCPT	HT1080 IDH1KD tx	TDP1 cell CPT	KB-3-1 tox
Cc1ccc(C(=O)NCC(c2ccco2)S(=O)(=O)c2ccc(Cl)cc2)cc1C (configuration not stated)	i	nt	21µM*	nt	16µM*	i
Cc1ccccc1N1CCN(C2CCCN(C(=O)c3ccc(Cl)s3)C2)CC1 (configuration not stated)	i	5%	?	-3%	?	i
COC(=O)c1sccc1NC(=S)N1CCN(c2cccc(C)c2C)CC1	?	-20%	23µM*	-8%	18µM*	?
Cc1cc(N=Nc2c(O)c3ccccc3[nH]c2=O)ccc1N=Nc1ccc(C(=O)N(C)C)cc1	i	1%	7.3µM*	-2%	10µM*	i
COc1ccc(N2CCN(CCCNC(=O)c3ccc4nc(Cc5ccccc5)oc4c3)CC2)cc1	i	nt	6.5µM*	nt	6.5µM*	?
C#CCNC(=O)C[C@@H]1C[C@@]2(C(=O)OC)CC(C)(C)CC=C2N(Cc2cccc3ccccc23)C1=O	23µM*	?	18µM*	?	16µM*	?
Cc1ccc(S(=O)(=O)N2CCCCC2c2cccnc2)c(C)c1C (configuration not stated)	16µM*	0%	23µM*	-3%	?	?
CC(=O)C(Cc1cccc(F)c1)(Cc1cccc(F)c1)C(C)=O	i	0%	-7%	-8%	-16%	i
COc1ccc(-c2sc3ccccc3c2C#CCCO)cc1	i	-2%	?	-4%	26µM*	i
O=C(NCc1ccccn1)c1cc(-c2ccc(Br)cc2)nc2ccccc12	2.6µM*	9%	13µM*	12%	?	i
CCOC(=O)C1=CCN(S(=O)(=O)c2ccccc2C(=O)OC)C1c1ccc(Cl)cc1 (configuration not stated)	i	-10%	18µM*	-13%	21µM*	i
COc1ccc(Cc2nnc(Cl)c3ccccc23)cc1OC	i	-2%	7%	3%	-7%	i
Cc1cc(C(=O)NNC(=O)/C=C/c2ccco2)c(C)o1	i	7%	4%	2%	7%	i
C[C@@H]1C(=O)O[C@H]2[C@H]1CC[C@@]1(C)C(=O)C=C[C@@](C)(O)[C@H]21	i	-1%	-5%	7%	4%	i
CCOC(=O)CNC(=O)Cn1cnc2c(nnn2-c2cccc(OC)c2)c1=O	i	5%	13%	6%	-5%	i
CCOc1ccccc1CNC(=O)C1CCN(C(=O)c2sccc2-n2cccc2)CC1	i	-3%	?	-8%	?	i
COc1ccc(OC)c(CCNC(=O)c2nc(-c3ccc(Cl)cc3)n3c2CCCCC3)c1	i	nt	9.2µM*	nt	10µM*	?
CC(=O)Nc1ccc(C(=O)n2cnc3cc(C)c(C)cc32)cc1	i	-1%	-110%	-5%	-114%	i
Cc1ccnc2c([N+](=O)[O-])cccc12	i	nt	?	nt	22µM*	i
